The campaign covered roughly 2,500 compounds. About 1,100 (44%) were called active. The set was probably picked from earlier hits. The list shows a part of the results. Unmarked numbers belong to inactive results.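 Rule for the calls: active = inhibition above 50% at 4 µM in the single-point screen; inactive = inhibition of 50% or less.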

The assay in a line: blockers of TNF-a NF-kB luciferase induction – cell-based, HEK293T NF-kB-Luc, luminescence, selectivity assay for NOD1/NOD2 signaling inhibitor project, primary screen (AID 1852). To be noted: TNF-a induced, 14 h, at 4 µM, stronger effect = higher value.
Broadly, the inhibition is the change of the read-out against control, counted positive when it falls. Take `COC(=O)c1ccccc1NC1=C/C(=N\S(=O)(=O)c2ccc(C(=O)O)cc2)c2ccccc2C1=O`: the inhibition is 106% (active). In the case of `CC1=Nc2ccccc2/C1=C/c1sc(=N)n(-c2nccs2)c1O`, the inhibition is 99.2% (active). For the molecule `O=C(Nc1ccc(S(=O)(=O)N2CCCCC2)cc1)c1ccc(CN2CCc3ccccc3C2)cc1`, the inhibition was 59% (active). `O=[N+]([O-])c1ccc(O)c(/C=N/Nc2ccccc2[N+](=O)[O-])c1`: the inhibition is 69.5% (active). For the molecule `Cc1ccc(NC(=O)O/N=C/c2c(C)nn(C(C)(C)C)c2C)cc1Cl`, the inhibition is 90.2% (active). To `COc1ccc(-n2c(C)c([N+](=O)[O-])c3ccc(O)c(CN(C)C)c32)cc1` belongs 84.4% (active). `CC1CCc2c(sc(NC(=O)c3cccs3)c2C(=O)O)C1` (configuration not stated): the inhibition is -35.7%. For `Cc1cccc(-n2c(SC(C)C(=O)O)nc3sc4c(c3c2=O)CCCC4)c1` (configuration not stated), the inhibition is 45.4%. Consider `O=C(NC(=S)N1CCN(c2ccc(F)cc2)CC1)c1cccs1`, for which the inhibition is 11.7%.

As for `Cc1ccc(NS(=O)(=O)c2ccc3c(c2)C(=O)c2ccccc2C3=O)c(C)c1`, the inhibition is 2.1%. For the molecule `COc1ccc(C)cc1S(=O)(=O)N(CC(=O)Nc1cccc([N+](=O)[O-])c1)c1ccc(C)cc1`, the inhibition is 16.5%.

Turning to `CS(=O)(=O)c1ccc(Sc2nc3ccccc3s2)c([N+](=O)[O-])c1`, the inhibition is -1.5%. To `O=C(O)CCCN1C(=O)/C(=C\C(Cl)=C\c2ccccc2)SC1=S` belongs 77.9% (active); to `Cc1nonc1C(=O)N/N=C/c1ccc([N+](=O)[O-])o1`, 46%; to `O=C(O)CSc1cc(NS(=O)(=O)c2ccc(Cl)cc2)c2ccccc2c1O`, 93.9% (active). As to `Cc1cc(C(=O)CSc2nnc(-c3ccco3)o2)c(C)n1-c1ccc2c(c1)OCCO2`, the inhibition was 10.1%. For `O=C(Nc1ccc2oc(-c3cccnc3)nc2c1)c1ccc([N+](=O)[O-])o1` the value was 43.1%; for `O=c1c(Cl)c(Cl)cnn1Cc1nnc(-c2ccc(Cl)cc2)o1`, 51.5% (active). On to `O=C(Nc1ccc(Cl)cc1)c1cccc(N2C(=O)C3C4CCC(C4)C3C2=O)c1` (configuration not stated), for which the inhibition was 3.3%. For the molecule `Cc1ccc[n+](CC(=O)Nc2ccc(Cl)c([N+](=O)[O-])c2)c1`, the inhibition was -10%. As for `O=S(=O)(Nc1cccc2cccnc12)c1ccccc1`, the inhibition is -4%.

Regarding `CNC1=C(N(C(C)=O)c2ccc(Br)cc2)C(=O)c2ccccc2C1=O`, the inhibition is 98.3% (active). In the case of `O=C(N/N=C\c1c(O)ccc2ccccc12)c1ccc(O)cc1`, the inhibition is 69.4% (active). As for `Cc1ccc(Cl)c(NC(=O)COC(=O)c2ccccc2C(=O)c2ccc(Cl)c([N+](=O)[O-])c2)c1Cl`, the inhibition is 84.2% (active). Regarding `CC1=NNC(=O)/C1=C\c1cn(-c2ccccc2)nc1-c1cccs1`, the inhibition was -42.7%.

With `O=C(Nc1ccc(Cl)cc1)OCc1cncs1`, the inhibition is -60.4%. On to `Cc1ccc2c(c1)c(/C=C/c1cc[n+](C)cc1)c(C)n2C`, for which the inhibition was 24.2%. As for `CC1(C)CC(N2CCCC2)=CC(=[N+]2CCCCCC2)C1`, the inhibition is 34%.

As for `Cc1ccc(CS(=O)(=O)c2ncc(Cl)c(C(=O)Nc3nnc(C(C)C)s3)n2)cc1`, the inhibition was 85.6% (active). `CCOc1ccc(/C=C/C(O)=C2/C(=O)N(C)C3(C)CC2c2ccccc2O3)cc1OC` (configuration not stated): the inhibition is 51.8% (active). For `CC(C)(C)c1nc(SCC(=O)Nc2nc3c(s2)CCCC3)c2ccccc2n1` the value was -17.1%; for `CCCCc1cc(=O)oc2cc(O)cc(O)c12`, 21.4%. With `CC(=O)c1cn(CCOc2cc(C)ccc2C)c2ccccc12`, the inhibition is 60.4% (active). `COc1ccc(-c2cn(-c3ccc(C)cc3C)c(=S)[nH]2)cc1OC`: the inhibition was 18.3%. With `CN(c1ccccc1)S(=O)(=O)c1cccc(NC(=O)c2cc(=O)c3ccccc3o2)c1`, the inhibition is 63.9% (active). For `O=C(CCl)Nc1cn(-c2ccccc2)nc1-c1ccc(F)cc1` the value was -16.2%; for `COc1cc(/C=C2/C(=O)NN(c3ccc(Cl)cc3)C2=O)cc(OC)c1O`, 9.3%. As for `O=[N+]([O-])c1ccc(O)c(/C=N/Nc2nc3ccccc3[nH]2)c1`, the inhibition is 67.8% (active). `CC(C)(C)c1ccc(S(=O)(=O)/N=C2\C=C(NS(=O)(=O)c3ccccc3)C(=O)c3ccccc32)cc1`: the inhibition was 96.3% (active). With `CCOC(=O)c1sc(NC(=O)CSc2n[nH]c(-c3ccncc3)n2)c(C#N)c1C`, the inhibition was 26.6%.

On to `COc1ccc(-c2nnc(Sc3nc4ccccc4o3)c3ccccc23)cc1`, for which the inhibition is -25.6%. For `CCN(CC)S(=O)(=O)c1cccc(-n2c(O)c(C=Nc3ccccc3C(=O)O)c3ccccc3c2=O)c1` the value was 70.1% (active); for `CC1=C(C(=O)NC2CCCc3c2cnn3-c2ccc(F)cc2F)OCCO1` (configuration not stated), 40.2%; for `CC[n+]1c(/C=C2\Sc3ccccc3N2C)ccc2cccc(C)c21`, 70.3% (active). To `Cc1ccccc1CN(CC(=O)Nc1cccc([N+](=O)[O-])c1)S(=O)(=O)c1ccc(Cl)cc1` belongs -15.8%; to `Cc1ccc(-c2nn(-c3ccccc3)cc2NC(=O)CCl)cc1`, -28.6%; to `COc1ccc(C(=O)N/N=C(\C)c2ccccn2)cc1OC`, 106% (active). For `CCCCN(CC)S(=O)(=O)c1ccc(C(=O)Nc2nnc(-c3cccs3)o2)cc1` the value was 59.1% (active); for `Cn1c(=O)[nH]c(=O)c2c1nc([N+](=O)[O-])n2Cc1ccccc1`, 104% (active); for `O=S(=O)(Nc1nc(-c2sccc2Cl)cs1)c1cc(Cl)ccc1Cl`, 34.1%. Consider `COc1ccc(Cc2[nH]n3c(=O)c(Cl)c(C)nc3c2-c2ccccc2)cc1`, for which the inhibition is 106% (active). Take `Cc1c(Nc2c3ccccc3nc3ccccc23)c(=O)n(-c2ccccc2)n1C`: the inhibition was 27.4%. For `COC(=O)c1ccc2c(=O)[nH]c(CCl)nc2c1` the value was 43.1%. To `Cc1ccc(-n2ncc(Br)c(Br)c2=O)cc1` belongs 105% (active); to `Cc1cc(N2CCOCC2)c2c(N)c(Br)cc(C)c2n1`, 80.6% (active). As to `COc1ccc(NC(=O)/C(Cl)=C(/Cl)S(=O)Cc2ccccc2)cn1` (configuration not stated), the inhibition was 104% (active). Take `CCCC(=O)NC(c1cccs1)c1cc([N+](=O)[O-])c2cccnc2c1O` (configuration not stated): the inhibition is 71.3% (active). As to `Cc1ccc(C)c(-n2c3nc(=O)[nH]c(=O)c-3cc3cc([N+](=O)[O-])ccc32)c1`, the inhibition was 58.5% (active).

As for `CCN(CC(=O)Nc1ccc([N+](=O)[O-])cc1OC)c1ccccc1`, the inhibition is -39%.

For `COCCN(C(=O)CCl)C(C(=O)NC1CCCCC1)c1ccccc1C` (configuration not stated), the inhibition was 56.7% (active). Take `COc1cc(C(=O)Nc2scc(-c3ccc(Br)cc3)c2C(=O)O)cc(OC)c1OC`: the inhibition is 21.5%. For `Cc1ccc(S(=O)Cc2ccc(C(=O)N3CCN(C4CCCCC4)CC3)o2)cc1` (configuration not stated), the inhibition is -23.1%. Turning to `CCOc1cccc2sc(NC(=O)CCS(=O)(=O)c3ccccc3)nc12`, the inhibition is -6.7%.

As to `O=C(COc1cccc2ccccc12)Nc1ccc(Cl)cc1C(=O)O`, the inhibition is -62.6%.

As to `CCc1c(C)sc2nc(C(C)C)nc(SCC(=O)N3CCc4ccccc4C3)c12`, the inhibition is 53.6% (active). Take `O=C(Nc1ccc(N2CCN(C(=O)c3ccccc3)CC2)cc1)c1ccc([N+](=O)[O-])o1`: the inhibition was 25.2%. To `COc1ccc(-c2cc(C(F)(F)F)nc(S(C)(=O)=O)n2)cc1` belongs 77.6% (active).

In the case of `Cc1cc(C(=O)COc2cccnc2[N+](=O)[O-])c(C)n1Cc1cccs1`, the inhibition was 38.6%.

As for `Cc1cc(/C=C2\SC(=S)N(C)C2=O)c(C)n1-c1ccc(O)cc1`, the inhibition was 24.7%.

As for `CC(C)(C)OC(=O)NCC(=O)Oc1cc2oc(=O)cc(-c3ccccc3)c2cc1Cl`, the inhibition was 58% (active). For the molecule `CC(NC(=S)NC1CCCCC1)c1ccc(C(C)(C)C)cc1` (configuration not stated), the inhibition is 9.1%. As to `Cc1cc(Br)ccc1NC(=O)c1cnc(N2CCN(c3ccccn3)CC2)c2ccccc12`, the inhibition was 73.3% (active). Regarding `Cc1ccccc1/C=C1\Sc2ccc(C(=O)N3CCN(c4ccccn4)CC3)cc2N(C)C1=O`, the inhibition was 22.2%.

For `O=C(CCl)N1N=C(c2ccco2)CC1c1ccco1` (configuration not stated), the inhibition is 58.9% (active). Take `Cc1cccc(-n2c(SCC(=O)N3CCC(C(=O)O)CC3)nc3ccccc3c2=O)c1C`: the inhibition was 74.3% (active). For the molecule `O=C(CCCN1C(=O)/C(=C/c2cccs2)SC1=S)Nc1cccc(O)c1`, the inhibition is -2.9%. To `O=C(c1[nH]ncc1-c1ccccc1)C1CO1` (configuration not stated) belongs 2.8%; to `Cc1cc(C(=O)CCl)c(C)n1CCc1ccc(Cl)cc1`, 21.1%. Take `O=C(NCc1ccccc1)c1sc(=S)n2c1[nH]c(=O)c1ccccc12`: the inhibition was 73.6% (active). For the molecule `COc1ccc(CNC(=O)c2c(C)oc3c2C(=O)c2ccccc2C3=O)cc1`, the inhibition was 100% (active).

Turning to `O=C(Nc1cccc(C(=O)O)c1)Nc1ccccc1Cl`, the inhibition was -17.8%. As for `COc1ccc(/C=C2\Sc3ccc(C(=O)N4CCN(Cc5ccccc5)CC4)cc3N(C)C2=O)cc1OC`, the inhibition is 59.1% (active). `C/C(=N\NC(=O)C1COc2ccccc2O1)c1ccccn1` (configuration not stated): the inhibition is 83.2% (active). `Fc1cccc(NC(=S)NNc2c3ccccc3nc3ccccc23)c1`: the inhibition is 20.7%. To `COc1ccccc1Nc1nc(NCC2CCCO2)c2ccccc2n1` (configuration not stated) belongs 39.1%; to `Cc1ccc(CNC(=O)C2CCCN(S(=O)(=O)c3cccc4nonc34)C2)cc1` (configuration not stated), 43.1%; to `CN(C)c1ccc(C(=O)Nc2nnc(-c3ccc(Cl)cc3)o2)cc1`, 106% (active).

For the molecule `CCOc1cc(/C=C2\CCC/C(=C\c3cc(Cl)c(O)c(OCC)c3)C2=O)cc(Cl)c1O`, the inhibition is 87.7% (active). With `O=C(CN1C(=O)c2cccnc2Oc2ccc(Cl)cc21)NC1CCCCCC1`, the inhibition was 25.9%. As for `CCNC(=O)/C(C#N)=C/c1c(N2CCN(c3ccc(OC)cc3)CC2)nc2c(C)cccn2c1=O`, the inhibition was 15.3%. As for `Cc1ccc(NS(=O)(=O)c2cc(NC(=O)c3ccc4c(c3)NC(=O)CS4)ccc2Cl)c(C)c1`, the inhibition is -2.2%. Regarding `CC(=O)Nc1ccc2nc(NC(=O)c3ccc([N+](=O)[O-])s3)sc2c1`, the inhibition is 19.3%.

(Values after PubChem BioAssay AID1852 (Sanford-Burnham Center for Chemical Genomics, 2009).)
